{"source": "PubChem BioAssay AID1981", "about": "(Southern Research Specialized Biocontainment Screening …, 2009)", "note": "About 480 (22%) of roughly 2,200 compounds were called active. Not all results are given here. Potency and affinity values are given separately. A number with no mark means an inactive call. How the calls were made is not given here.", "data": [{"assay": "S. Typhimurium GFP fluorescence modified counterscreen for PhoP regulon inhibitor project dose response (AID 1981);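 further: 0% = induced DMSO wells and 100% = uninduced wells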", "settings": "4 h; series mostly up to 150 µM; inhibition: at the top concentration", "units": {"inhibition": "%"}, "values": [{"smiles": "CCOC(=O)C1=NNC2(c3ccc(Cl)cc3)C(=O)N(c3cc(C)cc(C)c3)C(=O)C12", "note": "(centres undefined)", "inhibition": -7.93}, {"smiles": "CCn1nc(C(=O)OC(C(=O)c2c[nH]c3ccccc23)c2ccccc2)c2ccccc2c1=O", "note": "(centres undefined)", "inhibition": 39.2}, {"smiles": "COc1cccc(/C=N/NC(=O)c2ccc(-c3ccccc3)cc2)c1O", "inhibition": 11.6}, {"smiles": "Cc1ccc(/C=N/NC(=O)Cn2cnc3ccccc32)o1", "inhibition": -14.7}, {"smiles": "c1ccc2c(N3CCCCCC3)nc(-c3ccncc3)nc2c1", "inhibition": 1.68}, {"smiles": "Brc1ccc(OCCn2ccnc2)cc1", "inhibition": 11.1}, {"smiles": "Oc1ccccc1-c1nc(/C=C/c2ccccc2)nn1-c1ccccc1", "inhibition": -36.1}, {"smiles": "Cc1cc(C)c(NC(=S)NC(=O)c2ccc(-c3ccccc3)cc2)c(C)c1", "inhibition": 2.08}, {"smiles": "CC(C)OC(=O)c1ccc(NC(=O)c2ccccc2)cc1", "inhibition": -11.2}, {"smiles": "O=C(Cc1cccs1)N(c1ccccc1)C1C=CS(=O)(=O)C1", "note": "(centres undefined)", "inhibition": -11.7}, {"smiles": "Oc1[nH]c(=S)sc1/C=C1\\C(c2ccccc2)=Nc2ccccc21", "inhibition": -4.64}, {"smiles": "Oc1ccc(Br)cc1-c1ccn[nH]1", "inhibition": -8.94}, {"smiles": "O=C(CSc1nc2ccccc2[nH]1)Nc1ccc(F)c(F)c1", "inhibition": -2.94}, {"smiles": "Cc1ccc(O)c(-c2cc(-c3ccccc3C)[nH]n2)c1", "inhibition": 15.8}, {"smiles": "Clc1c(OCCCn2ccnc2)ccc2ccccc12", "inhibition": -2.83}, {"smiles": "Cc1ccc(C)n1-c1cc([N+](=O)[O-])ccc1-n1ccnc1", "inhibition": 1.81}, {"smiles": "CN(CCO)Cc1csc2ccc(Br)cc12", "inhibition": 10.8}, {"smiles": "O=C(Nc1cccc2ccccc12)OC1C=CS(=O)(=O)C1", "note": "(centres undefined)", "inhibition": 0.66}, {"smiles": "CN(C)C=NC(=O)c1[nH]c2ccc(Cl)cc2c1-c1ccccc1", "inhibition": -3.96}, {"smiles": "Cn1cnnc1SCC(=O)Nc1cccc(C(=O)O)c1", "inhibition": -3.44}, {"smiles": "Cc1nnc(SC(C)C(=O)Nc2ccc(S(=O)(=O)N3CCCCCC3)cc2)s1", "note": "(centres undefined)", "inhibition": -5.05}, {"smiles": "CCOC(=O)N1CCN(C(=O)c2cn(CC(C)C)c(=O)c3c2c2ccccc2n3C)CC1", "inhibition": -15.5}, {"smiles": "CCOC(=O)c1cn(CC)c2cc(N3CCOCC3)c(F)cc2c1=O", "inhibition": -4.83}, {"smiles": "N#CC1=C(S)N(c2ccccc2)C(c2ccc(-c3ccccc3Cl)o2)NC1=O", "note": "(centres undefined)", "inhibition": 38.9}, {"smiles": "Cc1ccc(O)c(-c2cc(-c3cccc(F)c3)n[nH]2)c1", "inhibition": 17.5}, {"smiles": "Cc1ccc2nc(C)c(CN3CCN(c4ccc([N+](=O)[O-])cc4Cl)CC3)n2c1", "inhibition": 6.83}, {"smiles": "O=S(=O)(Nc1ccc(Cc2ccncc2)cc1)c1ccc(Br)s1", "inhibition": -5.89}, {"smiles": "Nc1ccc2oc3ccc(N)cc3c(=O)c2c1", "inhibition": 5.55}, {"smiles": "Nc1ccc2oc(=O)c3ccccc3c2c1", "inhibition": 15.3}, {"smiles": "COc1ccc(-n2ncc(S(=O)(=O)c3ccccc3)c2-c2ccc(Cl)cc2)cc1", "inhibition": -1.69}, {"smiles": "COc1ccc2nc(SCC(=O)N(C)C3CCCCC3)c(C#N)cc2c1", "inhibition": 11.2}, {"smiles": "CCCn1c(SCC(=O)NCCc2ccccc2)nnc1-c1cccnc1", "inhibition": -17.2}, {"smiles": "Cc1ccc(-c2[nH]c(-c3ccc(Cl)cc3)nc2SCC(=O)NCC2CCCO2)cc1", "note": "(centres undefined)", "inhibition": -22.5}, {"smiles": "S=C(NN=C1C2CC3CC(C2)CC1C3)Nc1ccccc1", "inhibition": -20.6}, {"smiles": "Cc1ccc(C(C(=O)NCc2ccco2)N(CCc2ccccc2)C(=O)Cn2nnc3ccccc32)o1", "note": "(centres undefined)", "inhibition": 0.66}, {"smiles": "O=C(Nc1cccc(-c2cn3cccnc3n2)c1)c1ccco1", "inhibition": -0.8}, {"smiles": "Cn1c(NCc2ccccc2O)nc2ccccc21", "inhibition": -11}, {"smiles": "N/C(=N\\OC(=O)c1ccc(F)cc1)c1nonc1N", "inhibition": -2.93}, {"smiles": "CNC(=O)c1ccc(-c2ccc(F)cc2)s1", "inhibition": 3.2}, {"smiles": "COc1cc(/C=C2/SC(=S)N(CC(=O)Nc3cccnc3)C2=O)cc(OC)c1OC", "inhibition": 0.53}, {"smiles": "CCCCCCC(=O)N(O)C1CC(=O)N(c2ccc(C)cc2)C1=O", "note": "(centres undefined)", "inhibition": 32.2}, {"smiles": "C=CCNC(=S)NNC(=O)c1cccn(Cc2ccc(Cl)cc2)c1=O", "inhibition": -6.06}, {"smiles": "Nc1cc(Br)c(N)c(Br)c1", "inhibition": 3.41}, {"smiles": "CC(=O)NC1C(c2nc3ccccc3s2)=C(c2ccccc2)C(=O)N1c1ccc(C)cc1", "note": "(centres undefined)", "inhibition": 8.75}, {"smiles": "CC1Cc2ccccc2N1C(=O)COC(=O)c1ccc(S(=O)(=O)N(C)C)cc1", "note": "(centres undefined)", "inhibition": -8.24}, {"smiles": "COC(=O)Cc1c(O)ccn(Cc2ccc(F)cc2)c1=O", "inhibition": 2.05}, {"smiles": "CCc1c(C)c2cc(Cl)c(O)c(CN(C)C)c2oc1=O", "inhibition": -4.76}, {"smiles": "CC1=CC(C)(C)n2c(O)c(C3=NC(=S)NC3=O)c3cc(OC(=O)c4cccc5ccccc45)cc1c32", "inhibition": 3.99}, {"smiles": "Cn1c(=N)n(CC(=O)c2ccc(Br)s2)c2ccccc21", "inhibition": 3.25}, {"smiles": "N=c1n(CC(=O)c2ccc([N+](=O)[O-])cc2)c2ccccc2n1Cc1ccccc1", "inhibition": 6.44}, {"smiles": "COc1cc(S(=O)(=O)N2CCCCC2)ccc1NC=O", "inhibition": 4.28}, {"smiles": "NC1=Nc2ccccc2Oc2ccccc21", "inhibition": 9.55}, {"smiles": "NC1=NC(=Nc2cccc(Cl)c2)c2ccccc21", "inhibition": 2.71}, {"smiles": "c1ccc2c(C3=NNC(=NC4CCCCC4)SC3)c[nH]c2c1", "inhibition": 22.7}, {"smiles": "CN(C)S(=O)(=O)Nc1ccc(C(=O)O)cc1", "inhibition": -3.1}, {"smiles": "COc1cccc(OCC(O)CN2CCN(c3ccccn3)CC2)c1", "note": "(centres undefined)", "inhibition": 4.43}, {"smiles": "Cn1c(SCC(=O)NC(=O)c2cccc([N+](=O)[O-])c2)nnc1-c1ccc(F)cc1", "inhibition": -12.3}, {"smiles": "O=C(Cn1cc[n+](CC(=O)c2ccccc2)c1)c1ccccc1", "inhibition": 2.89}, {"smiles": "C/C(=N/Nc1nc(-c2ccccc2)cc(-c2ccc(F)cc2)n1)c1cccc(N)c1", "inhibition": -15.2}, {"smiles": "c1ccc(-c2nnc(SCCC3OCCCO3)o2)cc1", "inhibition": 0.89}, {"smiles": "CC1(C)CC2CC(C)(CN2C(=O)COC(=O)c2n[nH]c(=O)c3ccccc23)C1", "note": "(centres undefined)", "inhibition": -11.8}, {"smiles": "Fc1ccccc1COc1ccc(Br)cc1CNCc1ccncc1", "inhibition": 6.22}, {"smiles": "O=[N+]([O-])c1ccccc1CNc1ccc(F)c(Cl)c1", "inhibition": -9.25}, {"smiles": "c1ccc(COc2ccccc2CNCc2cccnc2)cc1", "inhibition": -13.4}, {"smiles": "O=c1cc(CSc2nc(NCc3ccccc3)c3ccccc3n2)nc2ccc(Cl)cn12", "inhibition": -1.33}, {"smiles": "N#CCCN(C(=O)CN1C(=O)NC2(CCCC2)C1=O)c1ccccc1F", "inhibition": -3.3}, {"smiles": "O=C(CCNS(=O)(=O)c1cccc2nsnc12)Nc1ccc2c(c1)OCCO2", "inhibition": -1.71}, {"smiles": "Cc1nc2c(=O)n(C)c(=O)n(C)c2nc1Cl", "inhibition": 27.1}, {"smiles": "Cc1cc(C)nc(/N=C(\\N)Nc2ccc(SC(F)F)cc2)n1", "inhibition": -2.31}, {"smiles": "CC(=O)c1c(C)[nH]c(C(=O)CSc2nnc(-c3ccco3)n2Cc2ccccc2)c1C", "inhibition": -0.99}, {"smiles": "O=C(Cn1nc(Cc2cccnc2)c2ccccc2c1=O)NCc1ccc2c(c1)OCO2", "inhibition": -5.89}, {"smiles": "CCn1cc(C(=O)O)c(=O)c2cc(Br)ccc21", "inhibition": 23.3}, {"smiles": "O=C(O)c1cc(NCc2ccc3c(c2)OCO3)ccc1N1CCOCC1", "inhibition": -0.23}, {"smiles": "Cc1ccc(S(=O)(=O)c2cn(Cc3ccc(F)cc3)c3cc4c(cc3c2=O)OCO4)cc1", "inhibition": 1.56}, {"smiles": "Cc1cccc(C(=O)O/N=C2\\CCSc3ccc(C)cc32)c1", "inhibition": -14.1}, {"smiles": "Cc1cccc(OCC(=O)N(Cc2cccs2)C2CCS(=O)(=O)C2)c1C", "note": "(centres undefined)", "inhibition": -15.6}, {"smiles": "O=c1c2c([nH]c3ccccc13)CCCCC2", "inhibition": 19.2}, {"smiles": "CCCOc1ccc(/C=N/O)cc1", "inhibition": -3.17}, {"smiles": "Clc1ccc(-c2c[n+](Cc3ccc(Cl)cc3Cl)c3n2CCCCC3)cc1", "inhibition": -3.21}, {"smiles": "CCN(CC)CC(=O)Nc1nc(-c2ccc(Cl)cc2)cs1", "inhibition": -7.54}, {"smiles": "O=C(C[n+]1cc(-c2ccccc2)n2c1CCCCC2)c1ccc(Cl)cc1", "inhibition": -1.46}, {"smiles": "Clc1ccc(C[n+]2cc(-c3ccc(Cl)cc3)n3c2CCC3)cc1", "inhibition": 7.72}, {"smiles": "C/C(=N/Nc1nc(-c2ccc(Cl)cc2)cs1)c1cccs1", "inhibition": -14.2}, {"smiles": "CCOC(=O)Cc1ccc(NS(=O)(=O)c2ccc(SC)cc2)cc1", "inhibition": -8.64}, {"smiles": "CCOC(=O)N1CCN(C(=O)c2ccc(NC(=O)c3ccc(C)cc3)cc2)CC1", "inhibition": 12.8}, {"smiles": "O=C(O)C1CCC(N2C(=O)C3CCCCC3C2=O)CC1", "note": "(centres undefined)", "inhibition": -1.85}, {"smiles": "COC(=O)c1sccc1NC(=O)c1cccnc1", "inhibition": 0.03}, {"smiles": "Cc1ccc(Nc2nnc(C3C(=O)N(C)C4(C)CC3c3cc(Br)ccc3O4)s2)cc1", "note": "(centres undefined)", "inhibition": -4.36}, {"smiles": "Cc1ccc(S(=O)(=O)c2c(C(=O)c3ccccc3)cnc3cc4c(cc23)OCCO4)cc1", "inhibition": 16.2}, {"smiles": "CC1(C)CC(=O)C2=C(C1)N(Cc1ccccc1)C(=O)C2(O)C(F)(F)F", "note": "(centres undefined)", "inhibition": 2}, {"smiles": "CCN1C(=O)/C(=C/N2CC(C)CC(C)C2)SC1=S", "note": "(centres undefined)", "inhibition": -15.7}, {"smiles": "CN(CCO)c1cc(Sc2nc3ccccc3s2)c2nonc2c1[N+](=O)[O-]", "inhibition": 0.73}, {"smiles": "Cc1ccc([N+](=O)[O-])cc1NC(=S)NC(=O)C(C)(C)C", "inhibition": -14.7}, {"smiles": "O=C(CSc1n[nH]c(=O)[nH]c1=O)N/N=C/c1ccccc1", "inhibition": -7.06}, {"smiles": "Cc1ccccc1-n1c(C)cc(/C=N/Nc2ccc([N+](=O)[O-])cn2)c1C", "inhibition": 0.91}, {"smiles": "Cc1ccsc1/C=N/NC(=O)Cn1cnc2ccccc21", "inhibition": -7.04}, {"smiles": "O=C(CSc1nc2ccccc2s1)Nc1ccc(N2CCOCC2)c(Cl)c1", "inhibition": -4.65}, {"smiles": "Cc1cc([N+](=O)[O-])ccc1NC(=O)Cc1ccc(F)cc1", "inhibition": -22.2}, {"smiles": "COc1ccc(NC(=O)c2sccc2SCC#N)cc1", "inhibition": -8.07}, {"smiles": "CC(=S)c1c(C)cc2cc(C)ccn12", "inhibition": -0.73}, {"smiles": "CN(C)c1ccnc(Oc2ccc(F)cc2)c1C#N", "inhibition": -6.5}, {"smiles": "CCn1c(SCc2ccc(F)cc2)nnc1C1CCN(S(=O)(=O)c2ccc(OC)cc2)CC1", "inhibition": -8.67}, {"smiles": "Cc1ccc(C(C)C)c(OCC(=O)Nn2c(=O)[nH]c3ccccc3c2=O)c1", "inhibition": 10}, {"smiles": "COc1ccc(S(=O)(=O)N2Cc3ccccc3CC2C(=O)N2CCOCC2)cc1OC", "note": "(centres undefined)", "inhibition": -0.72}, {"smiles": "CCNC(=O)NC1(C(=O)Nc2ccc3c(c2)OCCO3)CCCCC1", "inhibition": -6.31}, {"smiles": "CCN(CC)c1ccc(S(=O)(=O)Nc2cc(Cl)ccc2Cl)cc1NC(=S)NC(=O)C1CCCC1", "inhibition": -28.7}, {"smiles": "CCN1CCN(Cc2ccc(C)cc2C)CC1", "inhibition": -22.1}, {"smiles": "Cc1ccc(C2NNC(=O)C2NC(=O)c2ccccc2)cc1", "note": "(centres undefined)", "inhibition": -8.3}, {"smiles": "Cc1nc(N)sc1Cc1ccc2c(c1)OCO2", "inhibition": -1.43}, {"smiles": "C=CCNc1sc(C(=O)c2ccc(C)cc2)c(N)c1C#N", "inhibition": 7.13}, {"smiles": "COC(=O)C(CCSC)NC(=O)c1cccc([N+](=O)[O-])c1", "note": "(centres undefined)", "inhibition": 1.67}, {"smiles": "NC(=O)c1cnn(Cc2ccc(Cl)cc2)c1N", "inhibition": -11.2}, {"smiles": "Cc1nc2c(Cl)cccc2c2c1CC(CBr)O2", "note": "(centres undefined)", "inhibition": 8.79}, {"smiles": "CC(=O)NC12CC3CC(C1)CC(C(=O)OCC(=O)c1ccc4c(c1)OCCO4)(C3)C2", "inhibition": -5.94}]}]}
